# Assay results taken from PubChem BioAssay (NCATS).
# Several values for one entry are separate records, joined by “and”; a condition that tells them apart may be missing. Identical values can stand only once. Records with an inconclusive call do not appear. Activity calls are given as the source filed them. Unless noted, calls come from the whole dose curve.
# Legend:
# [1] = target: Estrogen receptor (Homo sapiens) (UniProt P03372); assay: qHTS assay for small molecule agonists of estrogen receptor alpha signaling (AID 588514);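 note: 0% = vehicle only and 100% = reference agonist; nearly all actives have a fitted effect of over 70% in size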
# Chain of Estrogen receptor (Homo sapiens) (P03372 whole entry, looked up): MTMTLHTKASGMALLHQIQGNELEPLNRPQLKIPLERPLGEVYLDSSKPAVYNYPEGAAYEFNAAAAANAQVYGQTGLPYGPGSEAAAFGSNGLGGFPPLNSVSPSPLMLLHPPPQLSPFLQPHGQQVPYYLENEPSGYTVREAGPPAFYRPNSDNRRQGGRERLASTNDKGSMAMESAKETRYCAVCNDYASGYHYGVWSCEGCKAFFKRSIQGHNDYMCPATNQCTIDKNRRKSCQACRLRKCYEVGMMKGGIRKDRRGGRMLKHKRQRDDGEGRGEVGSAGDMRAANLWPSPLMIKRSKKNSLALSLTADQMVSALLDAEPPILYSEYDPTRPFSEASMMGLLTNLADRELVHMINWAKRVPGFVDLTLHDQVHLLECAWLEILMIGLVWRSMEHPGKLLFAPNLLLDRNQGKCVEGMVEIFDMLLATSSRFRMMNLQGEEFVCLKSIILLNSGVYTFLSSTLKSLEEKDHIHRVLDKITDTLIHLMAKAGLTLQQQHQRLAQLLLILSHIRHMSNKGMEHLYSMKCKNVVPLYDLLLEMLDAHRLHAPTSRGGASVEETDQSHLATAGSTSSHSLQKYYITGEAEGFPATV
# How it was run: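 Efficacy is expressed against 20 nM 17-beta-estradiol (100%) and DMSO basal (0%); EC50 from Hill equation. Assay: beta-lactamase reporter in ER-alpha-UAS-bla HEK 293 cells, 18 h compound incubation, CCF4 detection.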
# [2] = qHTS assay for small molecule agonists of retinoid X receptor alpha signaling (AID 588544); conditions: HEK293T RXRa-UAS-bla, beta-lactamase reporter, 18 h; 530 nm emission
# [3] = target: Glucocorticoid receptor (Homo sapiens) (UniProt P04150); assay: qHTS assay for small molecule antagonists of glucocorticoid receptor signaling (AID 588533; active = well fitted inhibition curve with a large enough effect in the signal ratio, with a control signal flat, not every such curve was filed as active; the % refers to the signal ratio;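 note: cells stimulated with 2 nM dexamethasone as agonist; % is set by controls: 0 for no effect and ±100 for the full control effect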)
# Chain of Glucocorticoid receptor (Homo sapiens) (P04150 whole entry, looked up): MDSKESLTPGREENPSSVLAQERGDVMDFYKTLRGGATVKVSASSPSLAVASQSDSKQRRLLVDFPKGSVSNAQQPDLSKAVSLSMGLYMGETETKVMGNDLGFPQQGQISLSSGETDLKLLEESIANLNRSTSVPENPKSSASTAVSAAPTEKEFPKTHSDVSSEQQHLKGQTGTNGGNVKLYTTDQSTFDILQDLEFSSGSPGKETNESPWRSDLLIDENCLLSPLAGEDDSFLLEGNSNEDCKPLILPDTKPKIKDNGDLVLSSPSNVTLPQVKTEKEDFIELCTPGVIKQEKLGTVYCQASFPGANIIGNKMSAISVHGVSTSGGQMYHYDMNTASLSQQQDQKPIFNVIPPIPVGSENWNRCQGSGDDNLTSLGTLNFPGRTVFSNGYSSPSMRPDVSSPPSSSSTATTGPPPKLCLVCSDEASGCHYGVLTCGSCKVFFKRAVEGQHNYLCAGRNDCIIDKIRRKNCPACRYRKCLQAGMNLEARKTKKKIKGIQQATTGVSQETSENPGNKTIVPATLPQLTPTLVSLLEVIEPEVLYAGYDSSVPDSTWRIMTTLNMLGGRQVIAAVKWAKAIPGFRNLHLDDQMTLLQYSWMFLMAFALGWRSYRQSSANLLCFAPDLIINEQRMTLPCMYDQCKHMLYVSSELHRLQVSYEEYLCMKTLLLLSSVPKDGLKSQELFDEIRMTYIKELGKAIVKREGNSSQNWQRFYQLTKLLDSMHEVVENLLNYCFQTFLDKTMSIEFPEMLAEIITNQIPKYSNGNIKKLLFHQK
# How it was run: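 Antagonist-mode qHTS: compound titrations added to GRE-bla HeLa cells, then dexamethasone 2 nM final; 18 h, 37 C. CCF4 FRET fluorescence normalized to dexamethasone and DMSO; IC50 from Hill fit.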
# [4] = target: Thyroid hormone receptor beta (Homo sapiens) (UniProt P10828); assay: qHTS assay for small molecule antagonists of thyroid hormone receptor beta signaling (AID 588547; active = well fitted inhibition curve with a large enough effect in the signal ratio, with a control signal flat, not every such curve was filed as active; the % refers to the signal ratio;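 note: cells stimulated with 0.4 nM T3 agonist during compound exposure; series mostly up to about 77 µM; % is set by controls: 0 for no effect and ±100 for the full control effect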); conditions: TR-UAS-bla HEK293, beta-lactamase ratio, antagonist mode, 18 h
# Chain of Thyroid hormone receptor beta (Homo sapiens) (P10828 whole entry, looked up): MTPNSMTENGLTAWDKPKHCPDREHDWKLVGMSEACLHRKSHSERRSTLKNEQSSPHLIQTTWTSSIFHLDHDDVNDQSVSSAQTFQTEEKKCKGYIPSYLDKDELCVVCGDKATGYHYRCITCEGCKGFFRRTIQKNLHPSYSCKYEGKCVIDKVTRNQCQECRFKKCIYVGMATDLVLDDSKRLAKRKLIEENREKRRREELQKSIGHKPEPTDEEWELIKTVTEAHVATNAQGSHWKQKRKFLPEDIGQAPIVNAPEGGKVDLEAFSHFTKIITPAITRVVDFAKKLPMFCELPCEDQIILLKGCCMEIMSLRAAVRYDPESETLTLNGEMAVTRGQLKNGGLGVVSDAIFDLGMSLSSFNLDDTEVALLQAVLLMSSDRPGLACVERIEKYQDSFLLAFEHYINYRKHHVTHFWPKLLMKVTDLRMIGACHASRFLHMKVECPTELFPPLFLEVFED
# How it was run: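 Inhibition of T3-driven (0.4nM final) beta-lactamase reporter activity was measured over 0.59 nM to 92 uM compound after 18 h at 37 C. The cells were GripTite HEK293 TR-UAS-bla in charcoal/dextran-stripped serum, with CCF4 ratio read-out and IC50 from Hill fits.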
# [5] = qHTS assay for small molecule agonists of the antioxidant response element (ARE) signaling pathway (AID 651741; active = well fitted activation curve with a large enough effect in the signal ratio; the % refers to the signal ratio; note: potency is the fitted concentration of half-maximal effect; for activation: % of control where 0% means no effect)
# How it was run: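 Beta-lactamase reporter under ARE control in HepG2 cells, 2,000 per well, was induced by 16 h compound treatment at 37 C. Read-out was fluorescence from LiveBLAzer B/G FRET substrate after 2 h at room temperature.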
# [6] = qHTS assay for small molecule activators of the nuclear factor-kappa B (NF-kB) signaling pathway (AID 651749; active = well fitted activation curve with a large enough effect in the signal ratio; the % refers to the signal ratio; note: series mostly up to about 77 µM; % of control where 0% means no effect); conditions: NF-kB-bla ME-180 cells, beta-lactamase FRET ratio, 16 h; activation: stronger effect = higher value
# How it was run: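 Activation measured after 16 hr compound treatment at 37C, 5% CO2, of 2,000 ME-180 cells/well stably expressing an NF-kB response element–driven beta-lactamase reporter, via FRET-disruption fluorescence.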
# [7] = qHTS assay for small molecule activators of the human pregnane X receptor (PXR) signaling pathway (AID 720659; call rule not given here; note: 0% is about no effect)
# [8] = target: Bile acid receptor (Homo sapiens) (UniProt Q96RI1); assay: qHTS assay for small molecule agonists of farnesoid X receptor signaling (AID 588527); conditions: HEK293T FXR-UAS-bla, beta-lactamase ratio, 16 h; activation: stronger effect = higher value;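 note: series mostly up to about 77 µM; 0% = vehicle basal and 100% = reference agonist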
# Chain of Bile acid receptor (Homo sapiens) (Q96RI1 whole entry, looked up): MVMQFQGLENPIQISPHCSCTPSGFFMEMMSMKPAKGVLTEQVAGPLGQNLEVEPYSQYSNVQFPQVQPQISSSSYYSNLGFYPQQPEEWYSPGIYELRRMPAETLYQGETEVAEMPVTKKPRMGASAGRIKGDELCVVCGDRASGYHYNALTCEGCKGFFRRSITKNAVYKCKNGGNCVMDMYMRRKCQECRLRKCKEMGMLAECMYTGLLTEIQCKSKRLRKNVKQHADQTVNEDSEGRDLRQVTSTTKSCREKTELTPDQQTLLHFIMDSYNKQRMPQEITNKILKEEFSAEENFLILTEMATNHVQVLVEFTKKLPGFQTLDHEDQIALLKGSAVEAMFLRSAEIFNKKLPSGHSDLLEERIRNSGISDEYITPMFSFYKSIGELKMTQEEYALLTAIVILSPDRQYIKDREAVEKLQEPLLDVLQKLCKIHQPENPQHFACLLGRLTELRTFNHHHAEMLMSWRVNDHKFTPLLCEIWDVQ
# How it was run: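 FXR-UAS-bla HEK293T, 10% dialyzed FBS; cpds up to 92 uM titration, 16 h 37 C; CCF4 dye 2 h RT; fluorescence. Normalized to chenodeoxycholic acid 100 uM (100%) and DMSO (0%); Hill fit gives EC50, efficacy.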
# [9] = target: Androgen receptor (Homo sapiens) (UniProt P10275); assay: qHTS assay for small molecule agonists of androgen receptor signaling (AID 588515; active = well fitted curve in the direction sought with a large enough effect in the signal ratio, with a control signal flat; the % refers to the signal ratio; note: % is set by controls: 0 for no effect and ±100 for the full control effect); conditions: AR-UAS-bla HEK293, beta-lactamase ratio, agonist 16 h; stronger effect = higher value
# Chain of Androgen receptor (Homo sapiens) (P10275 whole entry, looked up): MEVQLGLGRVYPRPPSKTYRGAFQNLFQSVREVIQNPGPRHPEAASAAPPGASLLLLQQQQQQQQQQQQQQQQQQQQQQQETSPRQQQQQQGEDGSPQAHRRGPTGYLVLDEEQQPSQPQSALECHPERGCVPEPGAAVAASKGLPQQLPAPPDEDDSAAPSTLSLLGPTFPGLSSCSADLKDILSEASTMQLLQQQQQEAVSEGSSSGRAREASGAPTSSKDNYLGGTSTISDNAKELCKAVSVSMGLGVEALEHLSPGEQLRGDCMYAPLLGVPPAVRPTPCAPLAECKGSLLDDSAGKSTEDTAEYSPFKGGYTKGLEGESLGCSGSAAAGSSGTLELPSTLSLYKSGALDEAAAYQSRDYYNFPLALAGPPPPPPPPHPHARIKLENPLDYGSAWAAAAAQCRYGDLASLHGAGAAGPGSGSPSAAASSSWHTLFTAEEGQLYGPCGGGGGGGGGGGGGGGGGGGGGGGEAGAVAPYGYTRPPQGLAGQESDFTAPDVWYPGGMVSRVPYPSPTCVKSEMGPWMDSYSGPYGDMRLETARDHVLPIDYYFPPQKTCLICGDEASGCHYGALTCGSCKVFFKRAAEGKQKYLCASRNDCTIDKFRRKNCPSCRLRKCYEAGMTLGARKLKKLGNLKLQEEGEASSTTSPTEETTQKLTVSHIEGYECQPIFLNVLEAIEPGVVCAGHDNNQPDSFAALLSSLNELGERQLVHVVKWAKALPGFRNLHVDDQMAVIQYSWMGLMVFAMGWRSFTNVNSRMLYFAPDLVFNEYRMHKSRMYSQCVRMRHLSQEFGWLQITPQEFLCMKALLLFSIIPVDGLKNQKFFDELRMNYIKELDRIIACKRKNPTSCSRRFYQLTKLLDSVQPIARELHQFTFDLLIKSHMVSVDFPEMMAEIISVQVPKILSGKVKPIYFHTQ
# How it was run: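 Stimulation of an AR-responsive β-lactamase reporter in GripTite HEK293 cells was measured after 16 h compound exposure at 37 °C, via CCF4 fluorescence after 2 h RT. EC50 from Hill fits, normalized to R1881 at 30 nM.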
# [10] = target: Androgen receptor (Homo sapiens) (UniProt P10275); assay: qHTS assay for small molecule antagonists of androgen receptor signaling (AID 588516; active = well fitted curve in the direction sought with a large enough effect in the signal ratio, with a control signal flat, not every such curve was filed as active; the % refers to the signal ratio; note: % is set by controls: 0 for no effect and ±100 for the full control effect)
# How it was run: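 Antagonist-mode qHTS: inhibition of R1881 (10 nM)-driven beta-lactamase expression in GripTite HEK 293 cells is measured after 16 h; values are Hill-derived IC50s normalized between R1881 and DMSO wells.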
# [11] = target: Bile acid receptor (Homo sapiens) (UniProt Q96RI1); assay: qHTS assay for small molecule antagonists of farnesoid X receptor signaling (AID 588526); note: potency is the fitted concentration of half-maximal effect
# How it was run: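 Beta-lactamase reporter antagonist mode: HEK293T FXR-UAS-bla cells, titrated compound, CDCA stimulation, 16 h 37 C, CCF4 dye 2 h RT. Data normalized to CDCA 50 uM and DMSO; Hill-fit IC50.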
structure (smiles),measurement,setting,value
CNP(=O)(OC)Oc1ccc(C(C)(C)C)cc1Cl (stereo not given),Potency,[1],inactive
same,max response,[2],10.3%
C=C(C)C(=O)OCC(CC)CCCC (stereo not given),Potency,[1],inactive
same,Potency,[3],inactive
same,max response,[2],-20.3%
same,activity change % (negative = inhibition),[4],10.1% (inactive)
same,Potency,[5],inactive
same,activation,[6],-0.248% (inactive)
same,outcome,[7],inactive
CC(C)OC(=O)C(O)(c1ccc(Br)cc1)c1ccc(Br)cc1,Potency,[1],inactive
same,activation,[8],5.65% (inactive)
ClCc1ccccc1Cl,activation,[9],1.96% (inactive)
same,Potency,[10],inactive
same,Potency,[11],inactive
same,activation,[8],-0.339% (inactive)
same,Potency,[3],inactive
same,activity change % (negative = inhibition),[4],-5.68% (inactive)
same,outcome,[7],inactive
Cc1cccc2sc3nncn3c12,Potency,[1],inactive
same,Potency,[11],inactive
same,activation,[8],-0.105% (inactive)
same,max response,[2],0.611%
same,activity change % (negative = inhibition),[4],6.25% (inactive)
same,Potency,[5],2.73 µM (active)
N#CN=C1SCCN1Cc1ccc(Cl)nc1,Potency,[1],inactive
same,max response,[2],6.15%
same,activity change % (negative = inhibition),[4],-1.19% (inactive)
same,Potency,[5],inactive
same,activation,[6],-0.492% (inactive)
O=C(O)C(F)(F)C(F)(F)C(F)(F)C(F)(F)C(F)(F)C(F)(F)C(F)(F)C(F)(F)C(F)(F)F,Potency,[1],inactive
same,Potency,[3],inactive
same,max response,[2],-12.9% and -38.7%
same,activity change % (negative = inhibition),[4],-14.6% (inactive) and -11.9% (inactive)
same,activation,[6],1.39% (inactive) and -1.65% (inactive)
same,outcome,[7],inactive
CCOC(=O)COc1cc(-c2nn(C)c(OC(F)F)c2Cl)c(F)cc1Cl,Potency,[10],inactive
same,Potency,[3],inactive
same,activity change % (negative = inhibition),[4],7.86% (inactive)
same,Potency,[5],17.2 µM (active)
same,activation,[6],1.18% (inactive)
CCC[CH2][Sn](=[O])[CH2]CCC,activation,[9],0.348% (inactive)
same,Potency,[10],inactive
same,activation,[8],-6.54% (inactive)
same,Potency,[3],inactive
same,max response,[2],-5.73%
same,activity change % (negative = inhibition),[4],-7.82% (inactive)
same,activation,[6],-1.97% (inactive)
same,outcome,[7],inactive
CNC(=O)N(C)c1nc2ccccc2s1,activation,[9],-11.3% (inactive)
same,Potency,[11],inactive
same,activation,[8],4.82% (inactive)
same,Potency,[3],inactive
same,Potency,[5],27.3 µM (active)
O=[N+]([O-])c1ccc(Cl)c([N+](=O)[O-])c1,activation,[9],-0.974% (inactive)
same,Potency,[11],35.5 µM (active)
same,activation,[8],16.6% (inactive)
CCC(C)(C)c1cc(-n2nc3ccccc3n2)c(O)c(C(C)(C)CC)c1,activation,[9],3.42% (inactive)
same,Potency,[10],inactive
same,Potency,[3],inactive
same,activity change % (negative = inhibition),[4],12% (inactive)
same,Potency,[5],30.6 µM (active)
same,activation,[6],-0.182% (inactive)
same,outcome,[7],inactive
Cc1nn(-c2cc(NS(C)(=O)=O)c(Cl)cc2Cl)c(=O)n1C(F)F,activation,[9],-3.3% (inactive)
same,Potency,[10],inactive
same,max response,[2],10.2%
same,activity change % (negative = inhibition),[4],-13.9% (inactive)
CC1(C)[C@H](C(=O)O[C@H](C#N)c2cccc(Oc3ccccc3)c2)[C@@H]1C=C(Br)Br,activation,[9],-5.24% (inactive)
same,Potency,[10],inactive
same,max response,[2],-14.7%
